Five compounds from PubChem BioAssay can be followed below.

Test [1] can be described thus: compounds binding Alexa647 anti-His antibody – biochemical, small-molecule microarray, 635 nm fluorescence, artefact control for SMM control protein annotation, primary screen (AID 1128).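 Note: score merges feature fluorescence with signal-to-noise for each printed compound spot.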 The conditions noted are these: higher = more signal.
The test system of test [2] is Human papillomavirus type 1a E7 protein (residues 1-88). As to the kind of experiment: HPV1a E7 small-molecule binders, primary screen, biochemical, small-molecule microarray, residues 1-88, 635 nm (AID 1129). The following applies: small-molecule microarray binding, fluorescence 635 nm; higher = more signal.
For test [3], the target named is Focal adhesion kinase 1 (Homo sapiens) (UniProt Q05397). The experiment in a line: PTK2 protein binding on printed compound slides – biochemical, small-molecule microarray, 635/667 nm fluorescence, BSA, DTT, primary screen (AID 1130).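 Note: composite of spot emission at 667 nm and signal to noise over triplicate slides.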 The conditions noted are these: 635 nm fluorescence, higher = more signal.
Chain of Focal adhesion kinase 1 (Homo sapiens) (Q05397 whole entry, looked up): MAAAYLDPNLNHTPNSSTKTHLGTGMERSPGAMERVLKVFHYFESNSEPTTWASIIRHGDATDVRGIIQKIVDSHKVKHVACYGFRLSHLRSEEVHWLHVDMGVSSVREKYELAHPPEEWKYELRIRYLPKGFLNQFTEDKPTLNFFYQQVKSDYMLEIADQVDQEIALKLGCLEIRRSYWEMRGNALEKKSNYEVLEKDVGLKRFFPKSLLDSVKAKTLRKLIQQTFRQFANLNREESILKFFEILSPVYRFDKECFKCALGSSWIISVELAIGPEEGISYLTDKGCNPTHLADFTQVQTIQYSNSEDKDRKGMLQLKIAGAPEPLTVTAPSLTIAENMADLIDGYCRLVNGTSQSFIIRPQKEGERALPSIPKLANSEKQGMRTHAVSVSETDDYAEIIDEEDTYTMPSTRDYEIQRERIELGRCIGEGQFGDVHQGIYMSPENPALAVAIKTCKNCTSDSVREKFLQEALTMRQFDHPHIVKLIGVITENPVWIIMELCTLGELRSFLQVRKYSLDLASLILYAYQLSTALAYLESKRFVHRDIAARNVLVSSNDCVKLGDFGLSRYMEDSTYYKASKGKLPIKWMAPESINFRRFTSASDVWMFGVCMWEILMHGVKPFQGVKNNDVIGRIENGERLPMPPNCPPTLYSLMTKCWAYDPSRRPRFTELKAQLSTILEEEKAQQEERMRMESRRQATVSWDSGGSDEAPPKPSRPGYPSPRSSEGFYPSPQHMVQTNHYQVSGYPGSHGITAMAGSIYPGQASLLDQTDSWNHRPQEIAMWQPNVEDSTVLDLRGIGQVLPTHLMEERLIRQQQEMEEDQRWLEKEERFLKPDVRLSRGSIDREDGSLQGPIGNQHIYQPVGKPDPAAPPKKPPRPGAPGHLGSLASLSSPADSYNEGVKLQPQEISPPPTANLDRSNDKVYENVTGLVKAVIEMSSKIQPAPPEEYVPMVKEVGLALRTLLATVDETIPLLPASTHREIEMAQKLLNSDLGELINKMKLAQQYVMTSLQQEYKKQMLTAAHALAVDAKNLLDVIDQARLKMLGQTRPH
In test [4] the test system is Fibrinogen (Alexa647-labelled). The experiment in a line: Alexa647-fibrinogen binding to printed small molecules – biochemical, small-molecule microarray, 635/667 nm fluorescence, artefact control for SMM control-protein annotation, profiling panel (AID 1131).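 Note: z-score merges 667 nm fluorescence with per-spot signal-to-noise over triplicate slides.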 The following applies: fibrinogen-A647 binding fluorescence, higher = more signal.
In test [5] the target is Follistatin (Homo sapiens) (UniProt P19883). As to the kind of experiment: FST protein binding to printed compounds – biochemical, small-molecule microarray, 635/667 nm fluorescence, primary screen (AID 1132). The following applies: 635 nm fluorescence, higher = more signal.
Chain of Follistatin (Homo sapiens) (P19883 whole entry, looked up): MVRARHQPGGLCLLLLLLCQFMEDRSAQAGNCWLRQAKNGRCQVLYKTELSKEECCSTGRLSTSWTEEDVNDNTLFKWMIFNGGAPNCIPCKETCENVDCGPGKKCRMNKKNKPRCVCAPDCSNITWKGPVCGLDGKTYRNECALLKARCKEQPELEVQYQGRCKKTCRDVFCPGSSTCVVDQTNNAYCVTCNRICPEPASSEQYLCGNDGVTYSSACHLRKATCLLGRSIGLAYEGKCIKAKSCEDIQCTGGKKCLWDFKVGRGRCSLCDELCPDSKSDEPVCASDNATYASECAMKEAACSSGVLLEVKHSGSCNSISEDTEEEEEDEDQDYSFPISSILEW
For test [6], the target named is Fibroblast growth factor 2 (Homo sapiens) (UniProt P09038). As to the kind of experiment: basic fibroblast growth factor binding to printed compounds – biochemical, small-molecule microarray, 635/667 nm fluorescence, primary screen (AID 1133). The following applies: FGF2, fluorescence 635/667, higher = more signal.
Chain of Fibroblast growth factor 2 (Homo sapiens) (P09038 whole entry, looked up): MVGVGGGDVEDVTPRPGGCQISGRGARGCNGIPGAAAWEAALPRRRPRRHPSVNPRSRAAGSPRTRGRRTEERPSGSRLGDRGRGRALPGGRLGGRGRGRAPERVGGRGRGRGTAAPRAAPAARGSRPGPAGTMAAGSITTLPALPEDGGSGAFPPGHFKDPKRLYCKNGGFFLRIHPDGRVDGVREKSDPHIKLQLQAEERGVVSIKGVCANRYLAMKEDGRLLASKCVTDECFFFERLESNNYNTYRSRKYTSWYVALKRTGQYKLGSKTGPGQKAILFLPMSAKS
A short description of test [7]: JC-1 mitochondrial potential readout, lung cancer cells – cell-based, A549, JC-1 fluorescence, basal, 24 h, 100 nL, profiling panel (AID 1138).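 Note: A549 lung adenocarcinoma cells under basal conditions with no added stimulus; test concentration not given here.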 The conditions noted are these: higher = more signal.
The next test has as its system Lefty1. The experiment in a line: Lefty1 protein binding to printed compounds – biochemical, small-molecule microarray, 635/667 nm fluorescence, primary screen (AID 1139). The conditions noted are these: fluorescence 635/667, higher = more signal.
For test [8], the system named is wheat germ agglutinin (Triticum aestivum), Alexa647-labelled. As to the kind of experiment: Alexa647-WGA lectin binding to printed small molecules – biochemical, small-molecule microarray, 635/667 nm fluorescence, artefact control for SMM control-protein annotation, profiling panel (AID 1140).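 Note: score merges 667 nm feature emission with signal to noise over triplicate slides.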 The conditions noted are these: WGA-A647 binding, 635 nm fluorescence, higher = more signal.

Test [9] deals with Luciferin 4-monooxygenase (Photinus pyralis) (UniProt P08659). As to the kind of experiment: inhibition of purified Photinus pyralis luciferase – biochemical, luminescence, purified enzyme, 2006 set, primary screen (AID 1141).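 Note: cell-free assay with purified firefly luciferase at 100 ng per well in PBS; test concentration not given here.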 The following applies: purified firefly luciferase, SteadyGlo luminescence, 30 min; higher = more signal, called active from +8 up or from −8 down.
Chain of Luciferin 4-monooxygenase (Photinus pyralis) (P08659 whole entry, looked up): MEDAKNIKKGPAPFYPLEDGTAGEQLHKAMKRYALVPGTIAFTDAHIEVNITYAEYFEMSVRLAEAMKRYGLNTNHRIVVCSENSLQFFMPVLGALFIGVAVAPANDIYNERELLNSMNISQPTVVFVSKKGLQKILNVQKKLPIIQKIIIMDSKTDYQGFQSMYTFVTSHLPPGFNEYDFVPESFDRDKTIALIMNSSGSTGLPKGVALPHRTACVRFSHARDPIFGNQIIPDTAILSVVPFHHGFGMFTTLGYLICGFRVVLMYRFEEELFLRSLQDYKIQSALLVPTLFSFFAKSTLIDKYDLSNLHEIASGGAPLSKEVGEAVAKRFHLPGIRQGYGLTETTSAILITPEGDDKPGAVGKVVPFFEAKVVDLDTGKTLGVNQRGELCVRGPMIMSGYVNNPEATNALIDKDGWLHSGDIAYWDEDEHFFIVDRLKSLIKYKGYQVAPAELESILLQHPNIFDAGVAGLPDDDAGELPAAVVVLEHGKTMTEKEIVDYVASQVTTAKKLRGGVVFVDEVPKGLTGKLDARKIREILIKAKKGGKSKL
Test [10] concerns Wnt5a (protein binding on small-molecule microarray). As to the kind of experiment: small molecules binding Wnt5a protein – biophysical, small-molecule microarray, 635/667 nm fluorescence, primary screen (AID 1142).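 Note: fluorescence read at 667 nm with signal to noise per printed feature.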 The conditions noted are these: 635 nm fluorescence, higher = more signal.
A short description of test [11]: ATP-based viability of Huh7 replicon cells – cell-based, CellTiter-Glo luminescence, basal, 48 h, cytotoxicity control for HCV replication inhibitor project, primary screen (AID 1143).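 Note: Huh7 hepatoma cells carrying a hepatitis C replication reporter with no stimulus; test concentration not given here.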 The conditions noted are these: higher = more signal, called active from +8 up or from −8 down.
A short description of test [12]: Pseudomonas biofilm growth suppression – PAO1 strain, BacTiter-Glo luminescence, LB-PBS, primary screen (AID 1144). The conditions noted are these: P. aeruginosa PAO1 biofilm, 12 h, higher = more signal.
Test [13] can be described thus: basal CRE-LacZ reporter activity in PC12 – cell-based, unstimulated, primary screen (AID 1145). The following applies: no forskolin, luminescence, 4.5 h, higher = more signal, called active from +8 up or from −8 down.
A short description of test [14]: forskolin-driven CRE-LacZ activity in PC12 – cell-based, CRE-LacZ reporter, forskolin-stimulated, primary screen (AID 1146).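 Note: PC12 cells with 6xCRE LacZ reporter stimulated by forskolin 10 µM; beta-galactosidase reporter signal reflecting CREB driven transcription.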 The conditions noted are these: luminescence, 4.5 h, higher = more signal, called active from +8 up or from −8 down.
Test [15] has as its target Streptavidin (Streptomyces avidinii) (UniProt P22629). As to the kind of experiment: compounds binding control protein streptavidin – biophysical, small-molecule microarray, 635/667 nm fluorescence, artefact control for SMM compound annotation, primary screen (AID 1147).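 Note: signal reflects streptavidin binding to arrayed compounds as a control protein.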 The conditions noted are these: higher = more signal.
Test [16] can be described thus: probe aInhba binding on compound microarray – biochemical, small-molecule microarray, 635/667 nm fluorescence, primary screen (AID 1148).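 Note: score merges 667nm spot fluorescence with signal-to-noise for antibody binding to printed compounds.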 The conditions noted are these: higher = more signal.
The target of test [17] is Torsin-1A (Homo sapiens) (UniProt O14656). The experiment in a line: TOR1A wild-type binding on microarray – cell lysate, small-molecule microarray, lysate, 635/667 nm, primary screen (AID 1149). The conditions noted are these: COS7 hTOR1A-WT lysate, 635 nm fluorescence, higher = more signal.
Chain of Torsin-1A (Homo sapiens) (O14656 whole entry, looked up): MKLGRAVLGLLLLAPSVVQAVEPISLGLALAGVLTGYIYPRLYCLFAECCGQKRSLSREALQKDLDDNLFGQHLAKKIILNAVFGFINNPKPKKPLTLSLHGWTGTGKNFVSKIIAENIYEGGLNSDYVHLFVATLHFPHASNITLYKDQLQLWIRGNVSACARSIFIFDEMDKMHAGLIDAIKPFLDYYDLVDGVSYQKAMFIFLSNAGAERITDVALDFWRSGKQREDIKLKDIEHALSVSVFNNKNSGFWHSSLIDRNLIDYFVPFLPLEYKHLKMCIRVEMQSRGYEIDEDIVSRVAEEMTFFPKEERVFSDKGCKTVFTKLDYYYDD
The target is the same in test [18]. The experiment in a line: torsin A mutant lysate binding on microarrays – cell lysate, small-molecule microarray, COS7 lysate, 635/667 nm fluorescence, primary screen (AID 1150).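 Note: score pools 667 nm emission and signal to noise measuring lysate protein binding.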 The conditions noted are these: COS7 hTOR1A mutant lysate, 635 nm fluorescence, higher = more signal.
Test [19] relates to Sonic hedgehog protein (Shh). As to the kind of experiment: Sonic hedgehog microarray binding compounds – biochemical, small-molecule microarray, 635/667 nm fluorescence, primary screen (AID 1151).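 Note: Shh protein binding to compounds spotted on small-molecule microarray slides; score combines spot fluorescence intensity with signal-to-noise across triplicate slides.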 The conditions noted are these: 635 nm fluorescence, higher = more signal.

Activity calls are given as the source filed them. Unless noted, the rule behind the calls is not given here.

Chain of Streptavidin (Streptomyces avidinii) (P22629 whole entry, looked up): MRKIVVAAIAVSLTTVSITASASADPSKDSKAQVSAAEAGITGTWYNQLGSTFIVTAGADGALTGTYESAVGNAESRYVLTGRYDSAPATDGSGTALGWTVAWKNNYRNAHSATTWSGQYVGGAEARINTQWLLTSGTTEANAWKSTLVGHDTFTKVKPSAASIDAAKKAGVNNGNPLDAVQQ

Turning to `COC(=O)CC=C[C@@H](C)[C@@H](C=NO[C@@H]1O[C@H](COC(C)=O)[C@@H](OC(C)=O)[C@H](OC(C)=O)[C@H]1OC(C)=O)NS(=O)(=O)c1ccc(C)cc1`, the composite z-score in test [1] was -0.588; in test [2] it was -0.231; in test [3], 0.14; in [4] it was -0.083; in test [5], 0.484; in [6], 0.35. Besides, the composite z-score is 0.647 with Lefty1; -0.986 in [8]; -0.0003 in [10]; -0.909 in test [15]; 0.0086 in [16]; 0.514 in the test with Torsin-1A (Homo sapiens) [17]. For the same compound, the composite z-score in the test with Torsin-1A (Homo sapiens) [18] came out at 0.311; in test [19], 0.629. The z-score in test [7] is -0.63; in [9], 1.08 (inactive); in [11], 0.0322 (inactive); in test [12], -0.202 (inactive); in test [13], 7.64 (inactive); in test [14] it was 1.02 (inactive).

For the compound `COc1cccc([C@H]2Oc3ccc(OC)cc3C(=NOC[C@@H](O)[C@H]3O[C@@H]4OC(C)(C)O[C@@H]4[C@H]3O)[C@@H]2O)c1`, the composite z-score is -1.33 in test [1]; 0.372 in [2]; 0.263 in test [3]; 0.213 in [4]; 0.418 in [5]; 0.318 in test [6]. For the same compound, the composite z-score with Lefty1 is 0.892; in test [8], -0.0123; in test [10], 0.205; in test [15] it was -0.311; in test [16], -0.105; with Torsin-1A (Homo sapiens) [17] it was 0.0929. The composite z-score with Torsin-1A (Homo sapiens) [18] amounted to 0.339; in test [19], 0.303. Also, the z-score in [7] is -0.315; in test [9], -4.03 (inactive); in test [11] it was -2.83 (inactive); in test [12] it was 1.12 (inactive); in test [13], 2.02 (inactive); in test [14] it was 0.0487 (inactive).

In the case of `CO[C@@H]1COC(=O)[C@H](CCSC)NC(=O)CC=C[C@@H](C)COC(=O)CCC[C@H]1C`, the composite z-score in [1] was -0.252; in test [2], -1.17; in [3] it was -0.798; in test [4], -2.26; in [5], 1.44; in test [6] it was 1.97. In addition, the composite z-score in the test with Lefty1 is 1.84; in test [8], -0.65; in test [10], -0.277; in [15], -1.47; in [16], -0.255; with Torsin-1A (Homo sapiens) [17], 4.03. The composite z-score in the test with Torsin-1A (Homo sapiens) [18] amounted to 4.08; in test [19], 2.27. Besides, the z-score in test [7] is 0.803; in [9], 1.05 (inactive); in test [11], -2.75 (inactive); in [12], -0.88 (inactive); in test [13], 0.341 (inactive); in test [14], 0.85 (inactive).

As for `CC(C)=NO[C@H](C)c1cn([C@H](CO)Cc2ccccc2)nn1`, the composite z-score in [1] came out at 1.28; in [2] it was 0.464; in test [3], 0.548; in [4], 0.991; in test [5] it was 0.139; in [6] it was 0.137. Further, the composite z-score in the test on Lefty1 is 0.137; in [8] it was -0.026; in test [10] it was -0.179; in [15], 1.14; in test [16], -0.0178; in the test with Torsin-1A (Homo sapiens) [17] it was -0.232. Moreover, the composite z-score was 0.015 in the test with Torsin-1A (Homo sapiens) [18] and -0.195 in [19]. Besides, the z-score is -0.34 in test [7]; -1.69 (inactive) in test [9]; -0.684 (inactive) in test [11]; 0.159 (inactive) in test [12]; 1.61 (inactive) in test [13]; 0.112 (inactive) in test [14].

Consider `COC(=O)[C@H]1O[C@@H](c2c(OC)c(OC)c(C)c(OC)c2OC)[C@H](C)[C@@H](O)[C@H]1C`, for which the composite z-score in test [1] was 0.377; in test [2], 0.998; in test [3], 0.169; in [4], 0.902; in test [5] it was 0.694; in test [6], 0.577. For the same compound, the composite z-score was found to be 1.08 in the test on Lefty1; 0.526 in test [8]; 0.2 in test [10]; 0.353 in test [15]; 0.141 in test [16]; 0.859 with Torsin-1A (Homo sapiens) [17]. Besides, the figures for the composite z-score (with Torsin-1A (Homo sapiens) [18]; in [19]) were 0.295 and 0.434, respectively. For the same compound, the z-score in test [7] was 0.274; in [9], -0.246 (inactive); in test [11] it was 0.299 (inactive); in test [12] it was -0.895 (inactive); in test [13], 0.564 (inactive); in [14] it was 1.12 (inactive).
